# About 14,000 (4.5%) of roughly 310,000 compounds showed an effect of 50% or more. Effects have a minus sign here. What follows is part of a selection rich in strong results, with near analogues and random picks from the rest.
# Molecular target: human ether-à-go-go-related gene (hERG) potassium channel (human, UniProt Q12809)
# Experiment: primary screen, population patch clamp on CHO cells stably expressing hERG; higher = less effect of the substance
# 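Further: peak tail current of the secondary pulse compared with the same well before compound.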
# Chain of human ether-à-go-go-related gene (hERG) potassium channel (Q12809 whole entry, looked up): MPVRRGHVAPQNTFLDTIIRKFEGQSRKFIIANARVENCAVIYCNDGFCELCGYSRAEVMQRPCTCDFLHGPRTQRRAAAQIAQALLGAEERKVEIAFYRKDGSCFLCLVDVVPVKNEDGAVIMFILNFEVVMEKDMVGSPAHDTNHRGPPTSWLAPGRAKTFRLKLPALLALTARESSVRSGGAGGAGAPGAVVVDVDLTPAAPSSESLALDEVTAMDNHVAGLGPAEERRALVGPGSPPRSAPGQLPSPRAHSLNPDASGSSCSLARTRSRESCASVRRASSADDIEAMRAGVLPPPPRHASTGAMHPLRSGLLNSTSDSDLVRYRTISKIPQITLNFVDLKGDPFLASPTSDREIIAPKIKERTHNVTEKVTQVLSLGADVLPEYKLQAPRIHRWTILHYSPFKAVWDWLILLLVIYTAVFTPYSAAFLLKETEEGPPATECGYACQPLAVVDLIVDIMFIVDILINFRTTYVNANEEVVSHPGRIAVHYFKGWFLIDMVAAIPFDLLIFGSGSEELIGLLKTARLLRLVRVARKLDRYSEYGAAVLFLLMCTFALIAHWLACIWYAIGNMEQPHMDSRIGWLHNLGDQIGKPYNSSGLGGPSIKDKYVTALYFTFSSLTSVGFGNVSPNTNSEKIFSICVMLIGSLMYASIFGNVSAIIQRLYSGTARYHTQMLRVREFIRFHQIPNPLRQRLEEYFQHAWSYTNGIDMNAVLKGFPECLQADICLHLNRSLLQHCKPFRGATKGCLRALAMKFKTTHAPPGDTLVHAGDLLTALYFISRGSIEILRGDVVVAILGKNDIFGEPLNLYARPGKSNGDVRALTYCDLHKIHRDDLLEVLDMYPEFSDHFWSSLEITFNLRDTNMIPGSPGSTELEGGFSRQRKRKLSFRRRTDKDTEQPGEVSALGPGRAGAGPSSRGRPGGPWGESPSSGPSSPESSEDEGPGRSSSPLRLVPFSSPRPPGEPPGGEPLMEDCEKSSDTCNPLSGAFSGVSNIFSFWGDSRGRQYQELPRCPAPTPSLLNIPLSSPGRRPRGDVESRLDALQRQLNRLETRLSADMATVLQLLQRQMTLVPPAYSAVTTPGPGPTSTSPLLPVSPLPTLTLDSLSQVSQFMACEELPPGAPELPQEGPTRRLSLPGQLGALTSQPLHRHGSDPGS
row,Structure (SMILES),"hERG current change (%, negative = inhibition) at 10uM"
1,COc1ccc(NC(=O)C2CCCN2S(=O)(=O)c2cccs2)c([N+](=O)[O-])c1 (stereo not drawn),-68.3%
2,CC(C)C[C@H](CO)Nc1nc(N(C)c2cccc(Cl)c2)c2ncn(C(C)C)c2n1,-7.87%
3,CCOC(=O)c1cnn2c(C)cc(-c3ccccc3)nc12,-10.4%
4,CC(=O)N1c2ccc(S(=O)(=O)N(C)c3cc(C)ccc3C)cc2CC1C (stereo not drawn),-8.67%
5,COc1cccc(NC(=O)CN(C)C(=O)CCCNC(=O)c2ccc(Cl)cc2)c1,-46.5%
6,O=C(NCc1ccc(Cl)cc1)C1C2C=CC3(CN(Cc4cccnc4)C(=O)C13)O2 (stereo not drawn),-7.1%
7,O=C(O)C(=O)O.O=[N+]([O-])c1ccc(OCCN2CCNCC2)cc1,-76%
8,CCC(Cc1ccccc1)NC(=O)CN(C)S(=O)(=O)c1ccc2c(c1)c(=O)n(C)c(=O)n2C (stereo not drawn),-23.5%
9,COc1ccc(NC(=O)CN(C)C(=O)/C=C/c2cn(Cc3ccccc3)nc2-c2cccnc2)cc1,-25.9%
10,O=C(NCCc1c[nH]c2ccccc12)C1Cc2ccccc2CN1C(=O)c1ccco1 (stereo not drawn),-71.6%
11,C=CCNc1nc(NCCN2CCOCC2)nc(N2CCOCC2)n1,18.6%
12,Cc1ccc(C)c(NC(=O)CN2C(=O)COc3ccc(S(=O)(=O)N4CCCC4)cc32)c1,-0.517%
13,Cc1oc(-c2cccc(Cl)c2)nc1CN1CCC(C(=O)NCCCN2CC(C)CC(C)C2)CC1 (stereo not drawn),-21.4%
14,COc1ccc(C(=O)CN2CCN(c3ccc(F)cc3)CC2)cc1,-38.3%
15,CCN(CC)CCN(C(=O)c1cc(Cl)sc1Cl)c1nc2cc3c(cc2s1)OCO3.Cl,-24.7%
16,C=CCn1cc(C=C2C(=O)N(C)C(=O)N(C)C2=O)c2ccccc21,23.9%
17,CN(CCc1ccccc1)C1CCCN(S(=O)(=O)CC(F)(F)F)C1 (stereo not drawn),-3.61%
18,Cc1nnc(NC(=O)CSc2ccc3nnc(-c4ccccn4)n3n2)s1,-9.79%
19,N#Cc1nc(-c2ccccc2Cl)oc1N1CCOCC1,-4.51%
20,CC(=O)Nc1cccc(NC(=O)CSc2nnc3ccc(-c4ccncc4)nn23)c1,-17.8%
21,CCCc1c(C(=O)N/N=C/c2ccccc2OCc2ccc(F)cc2)nnn1-c1nonc1N,18.6%
22,CC1(C)Cc2c(c(N3CCOCC3)nc3sc(-c4ccc(C(=O)O)o4)c(N)c23)CO1,-15.2%

row,Structure (SMILES),"hERG current change (%, negative = inhibition) at 10uM"
1,CCOc1cc(C=C(C(=O)OC)C(=O)OC)ccc1OCc1ccc([N+](=O)[O-])cc1,4.17%
2,O=S1(=O)CCN=C2SC3=C(CCCC3)N21,1.25%
3,Cn1nccc1C(=O)N1CCOCC1,5.59%
4,COc1ccc(S(=O)(=O)Nc2ccc3oc(C)c(C(C)=O)c3c2)cc1,12%
5,COc1ccc(CN(C)C(=O)CCN2C(=O)c3ccccc3C2=O)c(OC)c1OC,-2.22%
6,COc1ccc(C(=O)NC(C)c2ccc(-n3ccnc3)cc2)c(OC)c1OC (stereo not drawn),-53.1%
7,O=C(Cc1cccs1)N=Nc1c(O)[nH]c2ccccc12,7.07%
8,O=C(C1=C[C@H](c2csc3ccccc23)C[C@H](OCc2ccc(CO)cc2)O1)N1CCCCCCC1,-15.1%
9,Cc1ccc(Sc2ccc(C(=O)N3CCOCC3)cc2[N+](=O)[O-])cc1,-32.3%
10,C/C(=N\NC(=O)c1ccc(CN2CCOCC2)cc1)c1ccc([N+](=O)[O-])cc1,-7.18%
11,O=[N+]([O-])c1cc(Cl)ccc1Sc1ccccn1,3.65%
12,O=C(Nc1ccc(C(=O)N2CCOCC2)cc1)c1cccs1,19.7%
13,O=C(NCc1ccco1)C1CCN(S(=O)(=O)c2ccc(-n3cnnn3)cc2)CC1,-70.5%
14,CCOC(=O)/C=C1\SCC(=O)N1CC(=O)NC(C)C,21.2%
15,CNC(=O)c1cc2cc(OC)ccc2n1CCN(C)C,-11.6%
16,CC(=O)c1cccc(NC(=O)C(CC(C)C)NC(=O)C2CCCCC2)c1 (stereo not drawn),-4.77%
17,CC(=O)Nc1ccc(C(=O)N/C(=C/c2ccccc2)C(=O)N2CCCCC2)cc1,4.57%
18,CCOC(=O)c1csc(NC(=O)c2ccc(S(=O)(=O)N(C)C)cc2)n1,-20.9%
19,CC1(c2ccc(OC(F)F)cc2)NC(=O)N(CC(=O)Nc2ccc3c(c2)OCO3)C1=O (stereo not drawn),-36.5%
20,CN1CCCC(OC(=O)COc2ccc(Br)cc2)C1.Cl (stereo not drawn),-12.8%
21,O=C1CC2(CCN(C(=O)c3cccc(Br)c3)CC2)Oc2ccccc21,-85.5%
22,CCOc1cc(/C=N/NC(=O)CN2CCCCC2)ccc1O,-5.51%

row,Structure (SMILES),"hERG current change (%, negative = inhibition) at 10uM"
1,Cc1n[nH]c(=S)n(NC(=O)CC(=O)Nn2c(=S)[nH]nc(C)c2=O)c1=O,45.4%
2,Cc1cccc(Cn2c(N3CCc4ccccc4C3)nc3c2c(=O)[nH]c(=O)n3C)c1,-4.89%
3,COc1cc(C(=O)NC(=S)Nc2ccc(NC(=O)c3ccco3)cc2)cc(OC)c1OC,-6.61%
4,Cc1ccc(Nc2cc(C)c3c(O)cccc3n2)cc1C.Cl,19%
5,CCOC(=O)c1[nH]c2ccc(Br)cc2c1NC(=O)CCN1CCN(C(=O)OCC)CC1,-44%
6,O=C(c1ccccc1)N1CN2CN(C(=O)c3ccccc3)CC([N+](=O)[O-])(C2)C1,21.8%
7,COc1cc(CNCCO)cc(Cl)c1OCc1ccc(Cl)cc1Cl.Cl,-7.34%
8,Cc1ccc(-c2nnc(OCC3CCCO3)c3ccccc23)cc1 (stereo not drawn),-65.2%
9,O=C(NC1CCCCC1)C(c1cccs1)N(CCCN1CCOCC1)C(=O)c1ccc(-c2ccccc2)[nH]1 (stereo not drawn),-66.5%
10,CCOC(=O)C1(CCCc2ccccc2)CCN(C(=O)C2CCCN(C(N)=O)C2)CC1 (stereo not drawn),-72.4%
11,Cc1ccc(-n2c(C)cc(/C=N/Nc3ccc([N+](=O)[O-])cn3)c2C)cc1,-4.67%
12,CCN(CC(=O)NCCCN1CCOCC1)S(=O)(=O)c1cc(Cl)ccc1Cl,6.16%
13,COc1cccc(-n2c(SCC(=O)NCCc3ccccc3)nnc2-c2ccoc2C)c1,-76.8%
14,COCCNc1nc(-c2ccc(OC)cc2)c(-c2ccc(OC)cc2)s1,15.3%
15,O=C1C=C(c2ccc(-c3ccccc3)cc2)C[C@@H](c2ccc(F)cc2)C1,6.67%
16,N#Cc1cccc(C(=O)OCC(=O)N2CCCc3ccccc32)c1,-1.94%
17,Cc1ccc(NCc2n[nH]c(=S)n2-c2ccccc2)cc1,15%
18,CCc1c(C)nc2ncnn2c1N1CCCC(C(=O)NCc2cccs2)C1 (stereo not drawn),-19.1%
19,O=C(CN(Cc1ccco1)C(=O)Cn1nnc(-c2cccs2)n1)NCC1CCCO1 (stereo not drawn),6.63%
20,O=C(NCCc1ccc(F)cc1)C(=O)NCC1CCCN1S(=O)(=O)c1ccccc1 (stereo not drawn),-61.7%
21,Cc1ccc(NC2CCCN(C(=O)c3snnc3C)C2)cc1C (stereo not drawn),0.46%
22,COc1cc2c(cc1NC(=O)CSc1nc3ccc(C)cc3[nH]1)oc1ccccc12,7.65%

row,Structure (SMILES),"hERG current change (%, negative = inhibition) at 10uM"
1,CC1CCCCN1CCn1c(=S)[nH]c2cc3c(cc2c1=O)OCO3 (stereo not drawn),-29%
2,COC1=CC(=O)OC12CCCCC2,8.91%
3,CCCS(=O)(=O)N1CCCC(C(=O)NCCCN2CCN(c3ccc(F)cc3)CC2)C1 (stereo not drawn),-59.5%
4,CCOC(=O)Cc1csc(NC(=O)Cc2ccccc2)n1,1.37%
5,COc1ccc(-c2csc3ncnc(NCCCO)c23)cc1,-13.3%
6,COc1ccc(-c2nn(CCC#N)cc2C(=O)NCc2ccccc2)cc1[N+](=O)[O-],-59.7%
7,CNC(=S)Nc1cc(C)ccc1OC(F)F,2.85%
8,O=C(Nc1cccc(F)c1)Nc1ccnn1C1CCN(C(=O)c2ccccn2)CC1,14.2%
9,O=C(CCC(=O)NNC(=O)COc1ccc(Br)cc1Br)NCc1ccccc1,16.9%
10,CC(C)CCN1CCN(CC(c2ccccc2)c2ccccc2)CC1CCO (stereo not drawn),-82.3%
11,CC(C)N1CCN(Cc2cc(F)ccc2-n2cccn2)CC1CCO (stereo not drawn),11.2%
12,O=C(NC1CCCN(Cc2ccc(Cl)cc2)C1)c1cnc2ccccn2c1=O (stereo not drawn),-21.8%
13,CC(C)CN(C(=O)COc1ccc(Br)cc1C=O)C1CCS(=O)(=O)C1 (stereo not drawn),-25.4%
14,COc1ccc(N2CCN(C(=O)c3cccnc3)CC2)c([N+](=O)[O-])c1,-70.8%
15,OC1(c2ccc3c(c2)OCO3)CCN(Cc2ccc(F)cc2)CC1,-51.4%
16,N#Cc1cc2[nH]c3ccccc3c2[n+](-c2ccc([N+](=O)[O-])cc2)c1N.[Cl-],-65.1%
17,OCCC1CN(Cc2cccn2-c2nccs2)CCN1Cc1ccccc1 (stereo not drawn),-69.3%
18,O=c1cc[nH]c2c(C(F)(F)F)cccc12,-0.945%
19,O=C(CCn1c(SCC(=O)NCc2ccco2)nc2ccccc2c1=O)NCCc1ccccc1,-34.5%
20,COC(=O)CS(=O)(=O)c1cc(Br)cc2c1N(C(C)=O)CC2,5.36%
21,COc1cccc(OCCOc2ccc(/C=C3\C(=N)N4N=C(S(C)(=O)=O)SC4=NC3=O)cc2OC)c1,23.4%
